SMILES strings stand for the structures. Results filed as inconclusive are left out. The source made the active and inactive calls. Unless noted, the call rests on the fitted dose curve; in most records, active means well fitted curve in the direction sought with a large enough effect in the repeat runs; inconclusive means weak or mixed curves; inactive means no such curve, though single readings can be large; an effect the other way counts as inactive or inconclusive.

Results on 28 compounds are retold here after PubChem BioAssay (Tox21).

A short description of experiment [1]: qHTS assay to identify small molecule antagonists of the glucocorticoid receptor (GR) signaling pathway - cell viability counter screen (AID 720693). Further: nearly all actives have a fitted effect of over 55% in size.
The nature of experiment [2]: qHTS assay for identifying genotoxic compounds that show differential cytotoxicity against isogenic chicken DT40 cell lines with known DNA damage response pathways - wild type cell line (AID 743012). Further: nearly all actives have a fitted effect of over 60% in size. Further: potency means the concentration at half of the fitted maximal effect. Summed up: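 Luminescent ATP viability signal (CellTiter-Glo, 30 min RT) recorded after wild type DT40 cells were incubated with compounds for 40 h at 37 C/5% CO2.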
Experiment [3] can be described thus: qHTS assay for identifying genotoxic compounds that show differential cytotoxicity against isogenic chicken DT40 cell lines with known DNA damage response pathways - Rev3 mutant cell line (AID 743014). Further: nearly all actives have a fitted effect of over 55% in size. Further: potency means the concentration at half of the fitted maximal effect.
Experiment [4] in a line: qHTS assay for identifying genotoxic compounds that show differential cytotoxicity against isogenic chicken DT40 cell lines with known DNA damage response pathways - Rad54/Ku70 mutant cell line (AID 743015). Further: nearly all actives have a fitted effect of over 60% in size. Further: potency means the concentration at half of the fitted maximal effect.
Experiment [5] can be described thus: qHTS assay to identify small molecule antagonists of the androgen receptor (AR) signaling pathway - cell viability counter screen (AID 743033; further: nearly all actives have a fitted effect of over 45% in size).
A short description of experiment [6]: qHTS assay to identify small molecule antagonists of the androgen receptor (AR) signaling pathway using the MDA cell line - cell viability counter screen (AID 743041; further: nearly all actives have a fitted effect of over 45% in size). Summed up: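 Compound exposure lasted 16 h at 37C in MDA-kb2 AR-luc cells stimulated with R1881. Protease-based CellTiter-Fluor reagent was applied for the final 30 min and fluorescence measured.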

Experiment [7] deals with Androgen receptor (Homo sapiens) (UniProt P10275). In words: qHTS assay to identify small molecule antagonists of the androgen receptor (AR) signaling pathway (AID 743035; active means well fitted inhibition curve with a large enough effect in the signal ratio in the repeat runs, not every such curve was filed as active; the % refers to the signal ratio). In outline:
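Quantitative HTS of the Tox21 10K library used HEK293 AR-UAS-bla cells stimulated with R1881 alongside compound for 16 h at 37C, followed by beta-lactamase FRET detection (LiveBLAzer B/G, 2 h, RT).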

Experiment [8] shares this target. In words: qHTS assay to identify small molecule agonists of the androgen receptor (AR) signaling pathway (AID 743036; active means well fitted activation curve with a large enough effect in the signal ratio in the repeat runs, with a control signal flat, not every such curve was filed as active; the % refers to the signal ratio). In outline:
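Fluorescence from a beta-lactamase FRET substrate served as read-out in AR-UAS-bla GripTite HEK293 cells. Cells were treated with DMSO-dissolved compounds for 16 h at 37C, then with LiveBLAzer B/G substrate for 2 h at room temperature.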

Experiment [9] shares this target. In words: qHTS assay to identify small molecule agonists of the androgen receptor (AR) signaling pathway using the MDA cell line (AID 743040; further: nearly all actives have a fitted effect of over 20% in size). In outline: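 Testing was done with the MDA-kb2 AR-luc line, a human breast carcinoma stably transfected with MMTV-luciferase containing AR and GR response elements. Cells were exposed 16 h at 37C before ONE-Glo luminescence detection.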

Experiment [10] has the same target. In words: qHTS assay to identify small molecule antagonists of the androgen receptor (AR) signaling pathway using the MDA cell line (AID 743042; further: nearly all actives have a fitted effect of over 55% in size). In outline:
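MDA-kb2 breast carcinoma cells carrying MMTV-luciferase (AR/GR responsive) were co-treated with compounds and the agonist R1881 for 16 h at 37C. Inhibition read as ONE-Glo luminescence; CellTiter-Fluor fluorescence measured in parallel for cytotoxicity.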

Sequence of Androgen receptor (Homo sapiens) (P10275 whole entry, looked up): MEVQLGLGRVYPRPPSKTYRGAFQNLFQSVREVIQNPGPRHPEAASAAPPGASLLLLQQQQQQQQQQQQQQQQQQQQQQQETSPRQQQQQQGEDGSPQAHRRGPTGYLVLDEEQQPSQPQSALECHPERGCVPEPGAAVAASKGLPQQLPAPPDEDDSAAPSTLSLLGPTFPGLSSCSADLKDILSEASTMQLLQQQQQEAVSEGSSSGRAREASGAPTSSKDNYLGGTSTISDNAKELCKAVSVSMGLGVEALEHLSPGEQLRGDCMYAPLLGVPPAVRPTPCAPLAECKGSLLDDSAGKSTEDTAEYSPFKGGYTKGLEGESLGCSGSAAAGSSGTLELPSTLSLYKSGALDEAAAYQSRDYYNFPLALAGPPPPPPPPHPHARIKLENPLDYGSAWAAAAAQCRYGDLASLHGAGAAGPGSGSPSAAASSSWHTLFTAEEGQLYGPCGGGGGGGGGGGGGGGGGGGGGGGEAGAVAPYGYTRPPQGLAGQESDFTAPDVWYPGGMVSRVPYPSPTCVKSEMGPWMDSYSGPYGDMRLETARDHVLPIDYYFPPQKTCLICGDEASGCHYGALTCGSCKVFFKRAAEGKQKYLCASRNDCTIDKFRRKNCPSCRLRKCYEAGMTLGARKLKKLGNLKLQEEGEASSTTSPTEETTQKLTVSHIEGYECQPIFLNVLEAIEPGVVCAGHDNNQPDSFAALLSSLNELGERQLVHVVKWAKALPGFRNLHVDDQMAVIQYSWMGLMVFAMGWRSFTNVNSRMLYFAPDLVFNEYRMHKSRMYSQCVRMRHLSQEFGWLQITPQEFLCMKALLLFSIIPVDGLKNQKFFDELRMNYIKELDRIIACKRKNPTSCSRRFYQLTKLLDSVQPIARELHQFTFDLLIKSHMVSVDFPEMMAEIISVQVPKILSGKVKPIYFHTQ

Take `CN1CCC[C@@H]1Cc1c[nH]c2ccc(CCS(=O)(=O)c3ccccc3)cc12`: the compound was classed as inactive in experiment [1] and in [5]. Further, the values for the Potency in experiment [2], in experiment [3] and in experiment [4] were 26600 nM (active), 33500 nM (active) and 29800 nM (active), respectively. For the same compound, in experiment [6], the Potency result is “inactive”.

Consider `CCCCC(CC)COC(=O)COc1cc(Cl)c(Cl)cc1Cl` (stereo unspecified), for which the compound was classed as inactive in experiment [1] and in experiment [5]. The Potency entry in experiment [2], in experiment [3], in experiment [4] and in [6] was “inactive” throughout.

For `Cc1ccc([N+](=O)[O-])cc1Cl`, the compound was called inactive in [1] and in experiment [5]. Also, the Potency entry in [2], in [3], in experiment [4] and in [6] was “inactive” throughout.

Consider `C1CSCCS1`, for which the compound was classed as inactive in [1] and in experiment [5]. The Potency entry in [2], in [3], in experiment [4] and in experiment [6] was “inactive” throughout.

As for `O=C(O)[C@@H](O)[C@H](O)[C@H](O)[C@@H](O)C(=O)O`, the call in experiment [1] and in experiment [5] was inactive. Also, the Potency result in experiment [2], in experiment [3], in experiment [4] and in experiment [6] was “inactive” in each case.

On to `Cc1ncc(CO)c(CN)c1O`, for which the result in experiment [1], in experiment [5], in [8] and in [10] was inactive. Also, the Potency entry in [2], in experiment [3], in experiment [4], in experiment [7], in experiment [9] and in [6] was “inactive” throughout.

In the case of `CCCCC1CCC(=O)O1` (stereo unspecified), the compound was classed as inactive in experiment [1] and in experiment [5]. Moreover, the Potency result in experiment [2], in experiment [3], in [4] and in experiment [6] was “inactive” throughout.

Consider `N#Cc1ccc(C(c2ccc(C#N)cc2)n2cncn2)cc1`, for which the result in [1], in experiment [5], in [8] and in experiment [10] was inactive. The Potency result in experiment [2], in experiment [3], in [4], in experiment [7], in [9] and in experiment [6] was “inactive” throughout.

As to `O=C(O)c1cccc(Cl)c1Cl`, the compound was classed as inactive in [1] and in [5]. In addition, the Potency result in experiment [2], in [3], in [4] and in experiment [6] was “inactive” each time.

As to `CC(C)(CO)[C@@H](O)C(=O)NCCC(=O)O`, the result in [1] and in experiment [5] was inactive. For the same compound, the Potency result in experiment [2], in experiment [3], in experiment [4] and in experiment [6] was “inactive” in each case.

Turning to `OCCN(CCO)c1ccccc1`, the compound was classed as inactive in [1], in [5], in experiment [8] and in experiment [10]. For the same compound, the Potency result in experiment [2], in experiment [3], in experiment [4], in experiment [7] and in experiment [9] was “inactive” throughout.

Regarding `CC(C)S`, the result in experiment [1] and in experiment [5] was inactive. The Potency entry in experiment [2], in [3], in experiment [4] and in [6] was “inactive” throughout.

Take `CO[C@@]1(NC(=O)CSCC#N)C(=O)N2C(C(=O)O)=C(CSc3nnnn3C)CS[C@@H]21`: the call in experiment [1] and in [5] was inactive. In addition, the Potency result in experiment [2], in experiment [3], in experiment [4] and in experiment [6] was “inactive” in each case.

Take `CCN[C@H]1CN(CCCOC)S(=O)(=O)c2sc(S(N)(=O)=O)cc21`: the result in experiment [1] and in experiment [5] was inactive. For the same compound, the Potency result in experiment [2], in [3], in experiment [4] and in experiment [6] was “inactive” throughout.

Turning to `CC1(C)O[C@@H]2C[C@H]3[C@@H]4CCC5=CC(=O)CC[C@]5(C)[C@@]4(F)[C@@H](O)C[C@]3(C)[C@]2(C(=O)CCl)O1`, the call in [1] and in experiment [5] was inactive. The Potency entry in experiment [2], in experiment [3], in [4] and in experiment [6] was “inactive” throughout.

On to `O=c1[nH]c(=O)n([C@H]2C[C@H](O)[C@@H](CO)O2)cc1C(F)(F)F`, for which the compound was called inactive in experiment [1] and in [5]. Also, the figures for the Potency in experiment [2], in experiment [3] and in [4] were 944 nM (active), 133 nM (active) and 188 nM (active), respectively. Further, in experiment [6], the Potency result is “inactive”.

On to `CC(C)C[C@H](NC(=O)OCC1c2ccccc2-c2ccccc21)C(=O)O`, for which the outcome in [1] and in experiment [5] was inactive. Further, the Potency result in experiment [2], in experiment [3], in experiment [4] and in experiment [6] was “inactive” each time.

As for `CN(CC1(C)CCCO1)S(=O)(=O)c1ccc(Cl)c(S(N)(=O)=O)c1` (stereo unspecified), the outcome in experiment [1] and in [5] was inactive. The Potency result in [2], in experiment [3], in experiment [4] and in experiment [6] was “inactive” in each case.

Turning to `CCCCNc1ccc(C(=O)OCCN(CC)CC)cc1`, the compound was classed as inactive in [1] and in experiment [5]. For the same compound, the figures for the Potency in experiment [2], in [3] and in experiment [4] were 2370 nM (active), 1680 nM (active) and 2370 nM (active), respectively. Also, in [6], the Potency entry is “inactive”.

For `CC(C)C1=CC2=CC[C@@H]3[C@](C)(CCC[C@@]3(C)C(=O)O)[C@H]2CC1`, the compound was classed as inactive in [1] and in [5]. Also, the Potency result in experiment [2], in [3], in experiment [4] and in experiment [6] was “inactive” throughout.

`CCCCNCCCC`: the outcome in [1] and in experiment [5] was inactive. Moreover, the Potency entry in [2], in [3], in [4] and in experiment [6] was “inactive” each time.

For `CCOc1ccc(OCC)c(Cl)c1`, the compound was classed as inactive in experiment [1] and in experiment [5]. Further, the Potency result in experiment [2], in [3], in experiment [4] and in [6] was “inactive” each time.

As for `CCCCNc1cc(C(=O)O)cc(S(N)(=O)=O)c1Oc1ccccc1`, the outcome in [1] and in [5] was inactive. The Potency entry in [2], in experiment [3], in experiment [4] and in experiment [6] was “inactive” in each case.

As to `CN(C)Cc1ccccc1`, the compound was classed as inactive in experiment [1], in experiment [5], in [8] and in experiment [10]. In addition, the Potency entry in experiment [2], in experiment [3], in [4], in [7], in [9] and in experiment [6] was “inactive” in each case.

Consider `CC(C)C(=O)OC/C=C/c1ccccc1`, for which the result in experiment [1] and in experiment [5] was inactive. Also, the Potency entry in experiment [2], in experiment [3], in experiment [4] and in experiment [6] was “inactive” each time.

For the compound `C[C@@H](N)C(=O)O`, the result in experiment [1], in [5], in [8] and in experiment [10] was inactive. The Potency entry in experiment [2], in [3], in experiment [4], in experiment [9] and in experiment [6] was “inactive” in each case.

Consider `CCCCCCCCc1ccc(S(=O)(=O)O)cc1`, for which the result in experiment [1] and in [5] was inactive. Besides, the Potency entry in [2], in experiment [3], in [4] and in experiment [6] was “inactive” throughout.

As to `COc1nc(C)nc(NC(=O)NS(=O)(=O)c2ccccc2OCCCl)n1`, the call in [1] and in experiment [5] was inactive. For the same compound, the Potency result in experiment [2], in [3], in experiment [4] and in experiment [6] was “inactive” throughout.
